The results in this text go back to article PMC7862700, “An all-to-all approach to the identification of sequence-specific readers for epigenetic DNA modifications on cytosine”.

What all share (assay): DAPPL (digital affinity profiling via proximity ligation, sequencing); 10 mM Tris-HCl pH 7.5, 50 mM NaCl, 1 mM DTT, 4% glycerol, room temperature, 30 min; GST-TFs on glutathione beads, 16-mer random dsDNA library, 0.1% formaldehyde crosslink after washing; high values mean tight binding
One experiment has as its target T1, FLI1 (Homo sapiens, UniProt Q01543 1-452).
T1 sequence: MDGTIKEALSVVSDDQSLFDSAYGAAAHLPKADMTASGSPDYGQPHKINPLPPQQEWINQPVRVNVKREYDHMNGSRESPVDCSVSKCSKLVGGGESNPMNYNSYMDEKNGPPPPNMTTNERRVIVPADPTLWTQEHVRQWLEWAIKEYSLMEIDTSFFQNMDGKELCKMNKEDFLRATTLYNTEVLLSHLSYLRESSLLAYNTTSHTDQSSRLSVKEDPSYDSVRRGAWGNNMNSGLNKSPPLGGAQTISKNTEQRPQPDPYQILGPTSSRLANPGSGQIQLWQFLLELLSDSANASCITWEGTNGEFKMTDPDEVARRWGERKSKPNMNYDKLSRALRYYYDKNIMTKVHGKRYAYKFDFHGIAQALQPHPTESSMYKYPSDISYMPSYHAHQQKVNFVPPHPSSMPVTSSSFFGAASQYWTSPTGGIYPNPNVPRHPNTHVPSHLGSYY
As to conditions: protein: recombinant; tags: N-terminal GST; dsDNA, one strand shown. Summed up:
(§1)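 The binding signal reported is, for every hexamer, its read frequency for a factor over its read frequency for the tag-only sample. Reads came from pools of yeast-expressed, GST-fused human transcription factors on glutathione beads, barcoded with DNA and mixed with that sample, which were incubated with 200 nmole of a random double-stranded 16-mer DNA library in Tris/NaCl/DTT/glycerol buffer at room temperature for 30 min. After washing, the pools were crosslinked with 0.1% formaldehyde, proximity-ligated with BsaI/T4 ligase for 1 h at 37 °C, PCR-amplified and sequenced on an Illumina NextSeq500.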

The target in the next experiment is T2, ELK1 (Homo sapiens, UniProt P19419 1-428).
T2 sequence: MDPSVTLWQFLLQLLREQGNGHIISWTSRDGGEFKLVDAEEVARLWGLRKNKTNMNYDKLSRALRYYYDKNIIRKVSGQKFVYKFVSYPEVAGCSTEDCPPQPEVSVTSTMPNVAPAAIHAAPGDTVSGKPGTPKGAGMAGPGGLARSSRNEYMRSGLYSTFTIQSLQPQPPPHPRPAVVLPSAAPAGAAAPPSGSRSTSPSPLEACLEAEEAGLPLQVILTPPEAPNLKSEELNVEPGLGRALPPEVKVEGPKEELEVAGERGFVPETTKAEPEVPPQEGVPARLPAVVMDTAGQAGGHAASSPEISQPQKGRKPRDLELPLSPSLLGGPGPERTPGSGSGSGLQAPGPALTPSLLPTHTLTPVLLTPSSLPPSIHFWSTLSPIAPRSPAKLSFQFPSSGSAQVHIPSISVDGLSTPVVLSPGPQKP
As to conditions: protein: recombinant; tags: N-terminal GST; dsDNA, one strand shown. Put shortly: as §1

Another experiment concerns the target T3, GABPA (Homo sapiens, UniProt Q06546 1-454).
T3 sequence: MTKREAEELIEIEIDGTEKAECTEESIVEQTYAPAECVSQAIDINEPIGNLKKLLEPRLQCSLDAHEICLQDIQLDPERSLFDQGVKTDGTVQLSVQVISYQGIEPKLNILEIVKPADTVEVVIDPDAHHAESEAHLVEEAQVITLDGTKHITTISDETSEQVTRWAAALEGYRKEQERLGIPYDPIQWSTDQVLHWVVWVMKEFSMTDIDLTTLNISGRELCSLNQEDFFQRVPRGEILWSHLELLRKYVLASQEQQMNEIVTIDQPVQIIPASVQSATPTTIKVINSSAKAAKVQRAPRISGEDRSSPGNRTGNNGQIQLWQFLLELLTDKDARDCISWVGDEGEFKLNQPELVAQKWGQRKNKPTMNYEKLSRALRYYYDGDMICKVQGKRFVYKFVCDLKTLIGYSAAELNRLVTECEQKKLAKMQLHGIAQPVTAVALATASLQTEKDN
To be noted: protein: recombinant; tags: N-terminal GST; dsDNA, one strand shown. Put shortly: as §1

A further experiment deals with T4, ERG (Homo sapiens, UniProt P11308 1-479).
T4 sequence: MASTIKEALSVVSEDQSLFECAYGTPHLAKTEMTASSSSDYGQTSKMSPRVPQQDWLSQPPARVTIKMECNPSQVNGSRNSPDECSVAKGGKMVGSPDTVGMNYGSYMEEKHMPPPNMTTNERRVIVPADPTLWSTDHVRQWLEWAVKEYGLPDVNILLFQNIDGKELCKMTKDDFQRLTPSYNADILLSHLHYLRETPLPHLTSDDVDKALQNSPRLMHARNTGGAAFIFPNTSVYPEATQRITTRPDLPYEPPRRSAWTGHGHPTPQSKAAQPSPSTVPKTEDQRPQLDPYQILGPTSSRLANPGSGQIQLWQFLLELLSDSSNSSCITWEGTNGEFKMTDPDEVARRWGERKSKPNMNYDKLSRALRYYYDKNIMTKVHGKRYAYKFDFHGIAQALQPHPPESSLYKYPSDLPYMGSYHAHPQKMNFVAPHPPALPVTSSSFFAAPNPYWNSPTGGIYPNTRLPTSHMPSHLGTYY
As to conditions: protein: recombinant; tags: N-terminal GST; dsDNA, one strand shown. Summed up: as §1

A further experiment has as its target ELF1 (Homo sapiens, UniProt P32519 1-619). To be noted: protein: recombinant; tags: N-terminal GST; dsDNA, one strand shown. Put shortly:
as §1

The next experiment deals with T5, EHF (Homo sapiens, UniProt Q9NZC4 1-300).
T5 sequence: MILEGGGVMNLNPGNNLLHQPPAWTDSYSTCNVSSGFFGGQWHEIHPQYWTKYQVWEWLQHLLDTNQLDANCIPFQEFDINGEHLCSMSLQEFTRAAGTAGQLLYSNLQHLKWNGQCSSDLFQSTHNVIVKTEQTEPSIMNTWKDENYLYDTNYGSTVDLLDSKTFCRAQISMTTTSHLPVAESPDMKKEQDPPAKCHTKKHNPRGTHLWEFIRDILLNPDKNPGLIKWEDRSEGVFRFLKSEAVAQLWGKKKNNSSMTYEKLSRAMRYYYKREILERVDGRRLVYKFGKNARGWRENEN
As to conditions: protein: recombinant; tags: N-terminal GST; dsDNA, one strand shown. Put shortly:
as §1

The target in a further experiment is SPI1 (Homo sapiens, UniProt P17947 1-270). As to conditions: protein: recombinant; tags: N-terminal GST; dsDNA, one strand shown. Summed up: as §1
For the next experiment, the target named is SPIB (Homo sapiens, UniProt Q01892 1-262). As to conditions: protein: recombinant; tags: N-terminal GST; dsDNA, one strand shown. Summed up: as §1
The next experiment addresses T6, ELK3 (Homo sapiens, UniProt P41970 1-407).
T6 sequence: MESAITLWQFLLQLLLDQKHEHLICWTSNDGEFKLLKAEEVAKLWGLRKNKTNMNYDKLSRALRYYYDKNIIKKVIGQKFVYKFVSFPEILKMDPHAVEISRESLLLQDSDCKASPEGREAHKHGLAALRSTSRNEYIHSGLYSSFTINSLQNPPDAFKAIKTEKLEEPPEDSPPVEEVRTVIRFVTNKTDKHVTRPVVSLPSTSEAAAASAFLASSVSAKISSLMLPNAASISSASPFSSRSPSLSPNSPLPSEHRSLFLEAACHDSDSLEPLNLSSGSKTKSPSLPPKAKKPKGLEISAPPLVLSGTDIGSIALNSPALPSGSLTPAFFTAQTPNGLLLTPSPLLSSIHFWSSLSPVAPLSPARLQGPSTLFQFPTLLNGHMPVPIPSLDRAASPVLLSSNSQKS
As to conditions: protein: recombinant; tags: N-terminal GST; dsDNA, one strand shown. Summed up:
as §1

In a further experiment the target is T7, FEV (Homo sapiens, UniProt Q99581 1-238).
T7 sequence: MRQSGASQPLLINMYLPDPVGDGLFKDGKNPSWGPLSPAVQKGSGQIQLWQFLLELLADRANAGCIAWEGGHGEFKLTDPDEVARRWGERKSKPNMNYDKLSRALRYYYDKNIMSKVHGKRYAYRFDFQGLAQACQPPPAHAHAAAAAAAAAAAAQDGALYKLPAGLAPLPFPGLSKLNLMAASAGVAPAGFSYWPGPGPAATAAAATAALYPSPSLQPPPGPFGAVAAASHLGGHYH
To be noted: protein: recombinant; tags: N-terminal GST; dsDNA, one strand shown. Put shortly: as §1

A further experiment addresses ETV5 (Homo sapiens, UniProt P41161 1-510). To be noted: protein: recombinant; tags: N-terminal GST; dsDNA, one strand shown. Summed up: as §1
A further experiment deals with HSF1 (Homo sapiens, UniProt Q00613 1-529). As to conditions: protein: recombinant; tags: N-terminal GST; chain copies: 3; dsDNA, one strand shown. Summed up:
as §1

A further experiment has as its target T8, SPIC (Homo sapiens, UniProt Q8N5J4 1-248).
T8 sequence: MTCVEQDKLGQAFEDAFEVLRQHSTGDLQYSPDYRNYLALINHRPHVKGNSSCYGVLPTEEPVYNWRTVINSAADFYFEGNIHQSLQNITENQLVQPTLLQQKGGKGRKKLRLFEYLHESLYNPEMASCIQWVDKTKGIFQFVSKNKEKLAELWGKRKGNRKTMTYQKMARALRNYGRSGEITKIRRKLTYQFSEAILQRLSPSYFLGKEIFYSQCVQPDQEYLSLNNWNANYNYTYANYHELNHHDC
To be noted: protein: recombinant; tags: N-terminal GST; dsDNA, one strand shown. Put shortly:
as §1

The target in a further experiment is ELF4 (Homo sapiens, UniProt Q99607 1-663). To be noted: protein: recombinant; tags: N-terminal GST; dsDNA, one strand shown. Summed up: as §1
The next experiment addresses T9, ELK4 (Homo sapiens, UniProt P28324-2 1-405).
T9 sequence: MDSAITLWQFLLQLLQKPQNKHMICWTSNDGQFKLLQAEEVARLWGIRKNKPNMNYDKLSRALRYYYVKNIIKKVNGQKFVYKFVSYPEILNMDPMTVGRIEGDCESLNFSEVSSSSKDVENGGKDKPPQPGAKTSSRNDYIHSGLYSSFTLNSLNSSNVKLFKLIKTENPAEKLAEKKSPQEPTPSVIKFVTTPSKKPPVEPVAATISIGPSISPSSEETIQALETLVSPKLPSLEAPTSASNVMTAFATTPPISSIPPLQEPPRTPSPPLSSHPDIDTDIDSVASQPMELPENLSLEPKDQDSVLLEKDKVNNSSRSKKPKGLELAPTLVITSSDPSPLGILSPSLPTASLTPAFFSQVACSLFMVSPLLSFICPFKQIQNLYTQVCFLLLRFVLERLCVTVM
As to conditions: protein: recombinant; tags: N-terminal GST; dsDNA, one strand shown. Summed up:
as §1

Another experiment has as its target T10, ETV2 (Homo sapiens, UniProt O00321 1-342).
T10 sequence: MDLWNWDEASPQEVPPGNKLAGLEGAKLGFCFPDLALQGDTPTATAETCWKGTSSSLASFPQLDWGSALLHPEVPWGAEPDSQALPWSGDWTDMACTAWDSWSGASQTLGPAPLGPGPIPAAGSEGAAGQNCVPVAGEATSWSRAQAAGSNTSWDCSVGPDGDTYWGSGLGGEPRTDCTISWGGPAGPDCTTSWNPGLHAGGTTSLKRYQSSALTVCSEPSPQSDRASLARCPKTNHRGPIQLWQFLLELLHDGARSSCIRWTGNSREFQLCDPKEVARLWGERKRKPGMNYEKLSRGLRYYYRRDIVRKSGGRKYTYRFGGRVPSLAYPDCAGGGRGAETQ
To be noted: protein: recombinant; tags: N-terminal GST; dsDNA, one strand shown. Put shortly: as §1

The next experiment addresses T11, ELF3 (Homo sapiens, UniProt P78545 1-371).
T11 sequence: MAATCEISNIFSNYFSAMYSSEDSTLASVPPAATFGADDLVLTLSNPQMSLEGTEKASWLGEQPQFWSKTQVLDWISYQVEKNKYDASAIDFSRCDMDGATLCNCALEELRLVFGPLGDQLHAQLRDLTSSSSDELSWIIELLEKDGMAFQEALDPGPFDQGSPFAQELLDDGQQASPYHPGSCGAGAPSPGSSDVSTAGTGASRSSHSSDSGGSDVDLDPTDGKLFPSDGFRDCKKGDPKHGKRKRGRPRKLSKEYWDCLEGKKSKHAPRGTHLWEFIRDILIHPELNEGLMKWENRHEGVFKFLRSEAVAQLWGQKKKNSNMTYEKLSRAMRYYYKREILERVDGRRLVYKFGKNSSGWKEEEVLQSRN
To be noted: protein: recombinant; tags: N-terminal GST; dsDNA, one strand shown. Summed up: as §1

Another experiment deals with CRX (Homo sapiens, UniProt O43186 1-299). To be noted: protein: recombinant; tags: N-terminal GST; dsDNA, one strand shown. Summed up:
as §1

The next experiment concerns the target ETV1 (Homo sapiens, UniProt P50549 1-477). As to conditions: protein: recombinant; tags: N-terminal GST; dsDNA, one strand shown. Summed up: as §1

Sequence of ETV5 (P41161 whole entry): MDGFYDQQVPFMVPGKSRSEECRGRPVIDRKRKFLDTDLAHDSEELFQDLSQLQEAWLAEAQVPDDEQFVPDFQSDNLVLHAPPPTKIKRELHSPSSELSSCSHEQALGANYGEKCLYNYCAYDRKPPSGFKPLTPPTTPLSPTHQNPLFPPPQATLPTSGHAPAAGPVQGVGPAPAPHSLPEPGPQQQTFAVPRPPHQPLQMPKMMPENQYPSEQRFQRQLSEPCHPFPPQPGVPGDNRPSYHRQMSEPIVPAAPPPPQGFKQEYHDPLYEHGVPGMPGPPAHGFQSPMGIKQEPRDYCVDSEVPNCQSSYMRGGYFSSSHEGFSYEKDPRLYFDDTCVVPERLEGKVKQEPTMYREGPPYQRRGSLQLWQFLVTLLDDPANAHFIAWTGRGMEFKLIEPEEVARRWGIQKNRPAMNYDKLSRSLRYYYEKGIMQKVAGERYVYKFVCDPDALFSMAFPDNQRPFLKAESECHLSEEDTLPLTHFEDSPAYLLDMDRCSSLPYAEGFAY
Sequence of HSF1 (Q00613 whole entry): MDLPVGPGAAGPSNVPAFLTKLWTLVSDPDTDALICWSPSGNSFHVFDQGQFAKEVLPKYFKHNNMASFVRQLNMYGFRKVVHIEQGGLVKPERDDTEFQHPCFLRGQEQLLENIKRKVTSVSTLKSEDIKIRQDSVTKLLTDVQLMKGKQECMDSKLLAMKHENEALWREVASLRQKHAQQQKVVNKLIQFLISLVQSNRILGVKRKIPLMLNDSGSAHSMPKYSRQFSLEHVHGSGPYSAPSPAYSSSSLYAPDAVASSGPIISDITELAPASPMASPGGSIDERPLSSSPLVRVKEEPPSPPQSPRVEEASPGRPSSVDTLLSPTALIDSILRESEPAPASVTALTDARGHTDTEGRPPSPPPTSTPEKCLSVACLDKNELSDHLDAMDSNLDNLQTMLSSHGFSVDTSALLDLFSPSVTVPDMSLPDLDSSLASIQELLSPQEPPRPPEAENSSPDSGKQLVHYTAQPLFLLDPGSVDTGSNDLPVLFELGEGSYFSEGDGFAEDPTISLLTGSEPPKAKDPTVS
Sequence of ELF1 (P32519 whole entry): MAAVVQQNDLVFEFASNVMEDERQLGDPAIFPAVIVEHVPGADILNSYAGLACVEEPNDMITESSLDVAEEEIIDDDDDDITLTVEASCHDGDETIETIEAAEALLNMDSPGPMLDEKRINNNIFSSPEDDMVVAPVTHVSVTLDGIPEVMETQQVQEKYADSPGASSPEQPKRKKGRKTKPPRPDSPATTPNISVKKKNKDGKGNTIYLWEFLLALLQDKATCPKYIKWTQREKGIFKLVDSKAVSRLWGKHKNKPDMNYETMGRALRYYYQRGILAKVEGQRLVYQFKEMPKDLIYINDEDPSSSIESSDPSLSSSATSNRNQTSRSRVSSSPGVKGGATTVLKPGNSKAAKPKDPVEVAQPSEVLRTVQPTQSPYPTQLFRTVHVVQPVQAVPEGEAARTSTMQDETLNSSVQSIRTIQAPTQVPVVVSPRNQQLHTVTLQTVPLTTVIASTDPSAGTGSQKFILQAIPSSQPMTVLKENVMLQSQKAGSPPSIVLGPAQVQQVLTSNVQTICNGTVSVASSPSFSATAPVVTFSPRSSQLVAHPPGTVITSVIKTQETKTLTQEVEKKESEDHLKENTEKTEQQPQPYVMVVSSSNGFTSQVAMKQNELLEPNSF
Sequence of ELF4 (Q99607 whole entry): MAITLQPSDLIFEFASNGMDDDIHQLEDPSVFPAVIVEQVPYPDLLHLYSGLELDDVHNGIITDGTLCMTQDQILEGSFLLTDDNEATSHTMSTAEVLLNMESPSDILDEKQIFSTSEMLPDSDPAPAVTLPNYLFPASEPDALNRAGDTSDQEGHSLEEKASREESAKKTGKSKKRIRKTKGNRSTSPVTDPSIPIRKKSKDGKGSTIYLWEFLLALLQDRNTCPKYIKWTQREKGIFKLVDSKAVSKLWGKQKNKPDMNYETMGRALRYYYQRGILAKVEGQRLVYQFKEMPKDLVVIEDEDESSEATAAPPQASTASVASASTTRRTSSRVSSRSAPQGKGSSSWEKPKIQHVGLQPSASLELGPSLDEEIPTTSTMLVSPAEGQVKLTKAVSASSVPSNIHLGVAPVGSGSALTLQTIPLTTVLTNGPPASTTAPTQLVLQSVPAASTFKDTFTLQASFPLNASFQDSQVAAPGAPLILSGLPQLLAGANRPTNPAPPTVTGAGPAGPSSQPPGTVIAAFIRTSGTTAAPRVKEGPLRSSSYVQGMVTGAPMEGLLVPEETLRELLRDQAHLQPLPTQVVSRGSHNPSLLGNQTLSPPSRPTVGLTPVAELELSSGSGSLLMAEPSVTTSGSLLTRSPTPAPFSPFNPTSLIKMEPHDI
Sequence of ETV1 (P50549 whole entry): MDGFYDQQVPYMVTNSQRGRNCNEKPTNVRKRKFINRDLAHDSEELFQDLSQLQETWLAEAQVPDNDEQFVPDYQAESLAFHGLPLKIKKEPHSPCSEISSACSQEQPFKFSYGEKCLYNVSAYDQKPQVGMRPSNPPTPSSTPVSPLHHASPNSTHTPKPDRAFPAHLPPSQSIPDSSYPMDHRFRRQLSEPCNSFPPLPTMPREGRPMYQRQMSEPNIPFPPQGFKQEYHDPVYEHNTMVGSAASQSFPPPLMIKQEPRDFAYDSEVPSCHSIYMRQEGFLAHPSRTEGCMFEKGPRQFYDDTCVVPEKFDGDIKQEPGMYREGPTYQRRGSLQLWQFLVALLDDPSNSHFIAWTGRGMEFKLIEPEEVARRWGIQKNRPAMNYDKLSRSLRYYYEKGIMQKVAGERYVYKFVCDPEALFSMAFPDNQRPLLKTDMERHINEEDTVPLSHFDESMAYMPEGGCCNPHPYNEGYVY
Sequence of CRX (O43186 whole entry): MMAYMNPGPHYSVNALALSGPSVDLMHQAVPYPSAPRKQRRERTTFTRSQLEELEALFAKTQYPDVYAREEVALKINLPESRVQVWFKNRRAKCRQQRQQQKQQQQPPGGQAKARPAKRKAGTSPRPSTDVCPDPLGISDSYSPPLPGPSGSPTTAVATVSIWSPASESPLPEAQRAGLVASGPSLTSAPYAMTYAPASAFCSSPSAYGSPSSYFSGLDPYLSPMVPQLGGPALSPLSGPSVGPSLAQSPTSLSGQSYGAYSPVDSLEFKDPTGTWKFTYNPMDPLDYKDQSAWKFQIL
Sequence of SPIB (Q01892 whole entry): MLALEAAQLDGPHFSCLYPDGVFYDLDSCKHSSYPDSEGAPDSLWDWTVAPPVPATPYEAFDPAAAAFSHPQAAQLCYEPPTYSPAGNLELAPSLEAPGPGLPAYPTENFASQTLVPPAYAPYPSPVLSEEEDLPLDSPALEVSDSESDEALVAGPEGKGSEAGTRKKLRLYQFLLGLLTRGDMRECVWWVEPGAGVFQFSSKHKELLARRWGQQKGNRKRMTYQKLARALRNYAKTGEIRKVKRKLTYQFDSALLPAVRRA

As to ATCCAA, the binding signal with FLI1 is 1.15 fold enrichment (6-mer frequency, TF over GST control); in the experiment with ELK1, 1.19 fold enrichment (6-mer frequency, TF over GST control); with GABPA, 1.18 fold enrichment (6-mer frequency, TF over GST control); in the experiment with ERG, 1.09 fold enrichment (6-mer frequency, TF over GST control); with ELF1, 1.2 fold enrichment (6-mer frequency, TF over GST control); with EHF, 1.1 fold enrichment (6-mer frequency, TF over GST control). Also, the binding signal with SPI1 was 1.11 fold enrichment (6-mer frequency, TF over GST control); with SPIB it was 1.22 fold enrichment (6-mer frequency, TF over GST control); with ELK3 it was 1.14 fold enrichment (6-mer frequency, TF over GST control); with FEV, 1.19 fold enrichment (6-mer frequency, TF over GST control); with ETV5 it was 1.13 fold enrichment (6-mer frequency, TF over GST control); in the experiment with HSF1 it was 1.29 fold enrichment (6-mer frequency, TF over GST control). Also, the binding signal with SPIC is 1.12 fold enrichment (6-mer frequency, TF over GST control); in the experiment with ELF4 it was 1.23 fold enrichment (6-mer frequency, TF over GST control); with ELK4, 1.16 fold enrichment (6-mer frequency, TF over GST control); with ETV2, 1.09 fold enrichment (6-mer frequency, TF over GST control); with ELF3, 1.28 fold enrichment (6-mer frequency, TF over GST control); in the experiment with CRX, 1.63 fold enrichment (6-mer frequency, TF over GST control). The binding signal with ETV1 is 1.18 fold enrichment (6-mer frequency, TF over GST control).
